3T3 cytotox: cytotoxic compounds in NIH 3T3 cells. NIH 3T3 viability, CellTiter-Glo ATP luminescence, 48-72 h. Potency, µM (top dose mostly 96.7 µM), without a hit: top-dose activity change, negative = cytotoxicity, most hits filed as inhibitors. hit rate 4.3% among 94,000. AID 1345082; further: nearly all actives have a fitted effect of over 55% in size
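Cytotoxicity was measured by CellTiter-Glo ATP luminescence after 48 or 72 h compound exposure at 37 °C. Mouse NIH 3T3 fibroblasts were seeded at 400 cells/well and dosed by 23 nL pin transfer.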
HEK cytotox: kills HEK 293 cells | Potency, µM (doses to about 115 µM), for the others: at the top dose activity change, negative = cytotoxicity, most hits filed as inhibitors | HEK 293 viability, ATP luminescence (CellTiter-Glo), 48-72 h | hit rate 6.6% among 94,000 | AID 1345083; further: nearly all actives have a fitted effect of over 60% in size
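Cytotoxicity was scored by loss of ATP-coupled luminescence (CellTiter-Glo) in HEK 293 cells. Compound treatment ran 48 or 72 hr at 37 degree Celsius, 5% CO2, 95% humidity.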
FLuc inh: blocks purified firefly luciferase enzyme activity | Potency, µM (series often up to 115 µM), actives largely listed as inhibitors | hit rate 2.5% among 76,000 | P08659 | AID 1347043 | purified P. pyralis luciferase, luminescence, biochemical; further: nearly all actives have a fitted effect of over 65% in size
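Purified P. pyralis luciferase (10nM final) in 50mM Tris acetate pH 7.5, 10mM Mg acetate, 0.01% Tween-20, 0.05% BSA with 10uM D-luciferin and 10uM ATP. Compounds titrated qHTS. Luminescence imaged on CCD.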
NPR1 antag: human Npr1 receptor antagonism; P16066; HEK293 hNpr1 GloSensor cGMP, ANP-stimulated luminescence; Potency, µM (highest dose often 46.3 µM), for inactives: at the top dose activity change, negative = inhibition, actives largely listed as inhibitors; hit rate 1.6% among 76,000; AID 1347048; calls by dose curve; further: nearly all actives have a fitted effect of over 60% in size
Target sequence (P16066 whole entry, looked up): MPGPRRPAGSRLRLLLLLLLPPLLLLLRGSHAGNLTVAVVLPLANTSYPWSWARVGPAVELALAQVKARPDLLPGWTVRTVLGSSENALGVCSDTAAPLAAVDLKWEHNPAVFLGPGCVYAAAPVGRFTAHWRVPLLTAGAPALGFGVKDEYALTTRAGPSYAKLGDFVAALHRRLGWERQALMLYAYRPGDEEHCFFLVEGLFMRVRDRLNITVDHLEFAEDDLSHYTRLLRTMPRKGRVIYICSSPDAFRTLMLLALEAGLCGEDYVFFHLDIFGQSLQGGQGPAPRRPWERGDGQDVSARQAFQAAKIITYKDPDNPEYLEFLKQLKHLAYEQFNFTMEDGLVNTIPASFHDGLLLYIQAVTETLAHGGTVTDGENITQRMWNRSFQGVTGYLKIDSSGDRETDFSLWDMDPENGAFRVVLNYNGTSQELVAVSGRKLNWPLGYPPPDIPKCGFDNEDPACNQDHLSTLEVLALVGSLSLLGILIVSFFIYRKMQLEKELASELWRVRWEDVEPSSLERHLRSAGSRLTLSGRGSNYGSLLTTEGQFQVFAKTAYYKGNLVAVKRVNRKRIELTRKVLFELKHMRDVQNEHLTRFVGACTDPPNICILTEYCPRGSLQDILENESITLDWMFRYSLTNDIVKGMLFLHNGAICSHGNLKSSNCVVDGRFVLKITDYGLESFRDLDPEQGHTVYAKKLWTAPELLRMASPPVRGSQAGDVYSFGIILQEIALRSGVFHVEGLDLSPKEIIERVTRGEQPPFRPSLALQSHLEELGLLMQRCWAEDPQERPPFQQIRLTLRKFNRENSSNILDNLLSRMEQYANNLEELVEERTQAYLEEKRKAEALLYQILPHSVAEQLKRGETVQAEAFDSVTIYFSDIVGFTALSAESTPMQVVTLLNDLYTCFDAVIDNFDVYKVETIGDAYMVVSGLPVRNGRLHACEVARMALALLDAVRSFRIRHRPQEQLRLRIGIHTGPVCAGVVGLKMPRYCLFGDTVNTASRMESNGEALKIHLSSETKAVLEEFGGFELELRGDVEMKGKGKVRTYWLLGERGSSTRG
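Compound pre-incubated 30 min at room temperature on GloSensor-loaded HEK293 cells stably carrying hNpr1 and the pGS-40F cGMP biosensor. Stimulation uses hNppA at 0.1 nM final; luminescence is taken at baseline and 20 min post-agonist.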
GPT2 inh: blocks human glutamate pyruvate transaminase 2. Potency, µM (highest dose often 57.7 µM), without a hit: at the highest dose activity change, negative = inhibition, actives largely listed as inhibitors. hit rate 0.25% among 100,000. Recombinant GPT2, coupled pyruvate oxidase/HRP Amplex Red fluorescence; further: nearly all actives have a fitted effect of over 60% in size
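Fluorescence of coupled pyruvate oxidase/HRP/Amplex Red system (50uM Amplex, 30 min, dark) reports pyruvate formed by GPT2. Enzyme reaction: 10ng/uL GPT2, 2mM L-alanine, 250uM a-KG, 30 min room temperature, pH 7.5; 50uM AOA control.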
Numbers without * were called inactive; i = inactive; ? = inconclusive; · = not tested or not shown; [ ] = dose if it differs, or a comment. The list is not random: actives were taken first. Their share in the collection is about 10%. Unless noted, the call rests on the fitted dose curve; in most records, active means well fitted curve in the direction sought with a large enough effect; inconclusive means small, poorly fitted or top-dose-only effect, or another doubt; inactive means no such curve, though single readings can be large; an effect the other way counts as inactive or inconclusive. On the % scale 0 is the no-effect control and ±100 the full control effect; potency means the concentration at half of the fitted maximal effect.

SMILES | 3T3 cytotox | HEK cytotox | FLuc inh | NPR1 antag | GPT2 inh
O=C(c1cccc2nccnc12)N1CCC(Cc2nc(-c3ccccc3)n[nH]2)CC1 | -20.8% | -16.9% | i | 3.0% | -7.6%
N#Cc1ccccc1S(=O)(=O)N[C@H]1CO[C@H]2[C@@H]1OC[C@H]2OC(=O)Nc1ccc(Oc2ccccc2)cc1 | ? | ? | 39.8µM* | 11.2µM* | 1.2%
CCC(CC)C(=O)NCc1cccnc1Oc1cccc(C(F)(F)F)c1 | -24.0% | ? | i | 1.1% | i
Cc1cc(C)c(CNC(=O)c2nc(-c3ccnn3C)cc3c2ccn3C(C)C)c(=O)[nH]1 | 89.1µM* | ? | i | -0.7%[70.6 µM] | ?
COc1cccc2c1OCC(C(=O)NCCSc1ccc(C)cc1)C2 (configuration not stated) | -28.1% | ? | i | 2.2% | -6.8%
Cc1ccc(C(=O)N2CC(c3nnc(C(C)C)o3)C3(CCOCC3)C2)cn1 (configuration not stated) | i | -0.4% | i | -0.1% | i
O=C(Cc1c[nH]c2ncc(-c3ccccc3)cc12)NCc1cnccn1 | ? | 0.4%[172 µM] | i | -3.3%[70.6 µM] | i
CCNC(=O)[C@@H]1C[C@H](NC(=O)Cc2cc(C)ccc2C)CN1C1CCCC1 | -16.1% | -19.4% | i | -11.8% | 4.9%
O=C1NCCCCCN(Cc2cccnc2)[C@@H]2CN(S(=O)(=O)c3ccccc3)CC[C@@H]12 | -7.3% | 2.4% | i | -7.7% | i
CCCC(O)CN1CCC(=O)N(Cc2ccccc2)Cc2ccccc21 (configuration not stated) | -11.3% | ? | · | · | ·
COc1cncc([C@@H](NC(=O)c2ccc(CO)o2)C2CC(O)C2)c1 (some centres not stated) | 0.0% | i | i | 0.7% | 0.3%
c1cc(Cn2ccc3c(N4CCOCC4)nc(-c4cncnc4)cc32)ccn1 | 10µM* | ? | i | -1.8%[70.6 µM] | -26.3%[88.5 µM]
CC(c1ccccc1)N1CCN(c2cccc(CN(C)S(C)(=O)=O)c2)CC1 (configuration not stated) | ? | 44.7µM* | · | · | ·
Cc1noc(C)c1CN1C[C@H]2[C@H](C1)[S+](=O)([O-])C(C)(C)C(=O)N2CCOc1ccccc1 | 39.8µM* | -17.1% | i | 0.8% | -15.9%
Cc1nnc(-c2cc(N3CCN(c4ccccn4)CC3)ccn2)n1-c1ccccc1 | ? | ? | i | -2.0%[70.6 µM] | -6.4%[88.5 µM]
COc1ccc(CC(=O)NC2CCCc3c2[nH]c2c(Cl)cccc32)cc1 (configuration not stated) | 25.1µM* | ? | i | -19.9% | -21.7%
CCOCCN1C(=O)COC[C@@H]1[C@H](O)c1ccc(NC(=O)c2ccccc2)cc1 | -15.9%[138 µM] | -2.0%[172 µM] | i | -2.0%[70.6 µM] | -5.6%[88.5 µM]
O=C1Nc2ccccc2CN(Cc2ccc(Cl)cc2)C12CCNC2 (configuration not stated) | ? | 50.1µM* | · | · | 4.7%
Fc1ccc(Cc2nc3nccc(-c4ccc5c(c4)OCCCO5)n3n2)cc1 | ? | 44.7µM* | ? | -1.5% | -3.0%
CC1=C[C@@H](CNCc2ccccn2)[C@H](C(C)C)C[C@H]1Cc1nnc(-c2ccccc2F)o1 | ? | 22.4µM* | i | -20.8%[70.6 µM] | -17.7%[88.5 µM]
Cc1noc(C)c1CC(=O)NC1CCCc2c1[nH]c1ccccc21 (configuration not stated) | 39.8µM* | ? | i | -18.3% | -13.0%
CC1=C[C@@H](CNCc2ccccc2F)[C@H](C(C)C)C[C@H]1Cc1nc2c(C)cccc2[nH]1 | 28.2µM* | 25.1µM* | i | ? | 2.3%[88.5 µM]
NC(=O)[C@H](Cc1ccc(O)cc1)NC(=O)C1=C[C@@H](NC(=O)Nc2ccc(OC(F)(F)F)cc2)[C@@H](O)[C@H](O)C1 | -4.9% | -6.5% | i | 12.7% | 2.6%
CCNC(=O)N1CCC(Oc2ccc(-c3noc(-c4ccccc4)n3)cc2)C1 (configuration not stated) | ? | 17.8µM* | · | · | i
COc1cc2cc(CN3CCC(N(C)C)C3)c(-c3cccc(Cl)c3)nc2cc1OC (configuration not stated) | ? | ? | ? | -0.8% | -3.5%
SMILES | 3T3 cytotox | HEK cytotox | FLuc inh | NPR1 antag | GPT2 inh
CN(c1cc(=O)c2ccnc(NCc3ccc4c(c3)OCO4)c2o1)C1CCOCC1 | 31.6µM* | 89.1µM* | i | -2.2%[70.6 µM] | 0.8%[88.5 µM]
COc1ccc(NC(=O)c2cnc3n[nH]c(-c4ccc(OC)cc4C)c3n2)cc1 | 44.7µM* | ? | i | 3.7%[70.6 µM] | i
Cc1ccc(C)c(C(=O)N2CCN(C(=O)c3nnn4c3COC(c3ccc(Cl)cc3)C4)CC2)c1 (configuration not stated) | ? | 44.7µM* | i | ? | i
C#CCNC(=O)c1cc(-c2ccc(C(F)(F)F)cc2)nc2c1cnn2C | ? | 25.1µM* | · | · | ·
CCn1ccc(C(=O)N2CC(Oc3ccc(-c4nc(-c5ccccc5)no4)cc3)C2)n1 | 39.8µM* | ? | ? | -17.0% | i
Cc1noc(C)c1CN1CCc2c(n(Cc3cccnc3)n(CCc3ccccc3)c2=O)C1 | ? | -2.3% | i | 9.5% | i
COC(=O)NC1CCN(c2nccc(Nc3ccc(OC)cc3)n2)CC1 | -33.0% | ? | · | · | i
CC(=O)N1CCOc2ccc(CCC(=O)NC(C)Cn3ccc(C)n3)cc2C1 (configuration not stated) | -8.4% | -9.5% | i | 3.7% | 0.8%
O=C1[C@H]2CN(Cc3ccc(F)cc3)C[C@H]2C(=O)N1Cc1ccc2c(c1)OCO2 | ? | ? | i | 1.8% | i
O=C(CCC1CCN(c2cc(NC3CC3)ncn2)CC1)Nc1ccccc1 | -24.4% | ? | ? | ? | i
Cc1ccc(C(=O)N2CCCC(N3C(=O)c4c(c(C)nn4-c4ccccc4)C3C)C2)cc1 (configuration not stated) | ? | 44.7µM* | · | · | ·
O=C(C1CCCN(Cc2cccc(-c3ccc(F)cc3F)c2)C1)N1CCN(c2ncccn2)CC1 (configuration not stated) | ? | 39.8µM* | · | · | i
CN(CC(O)COc1cccc(CNCCc2ccc(F)cc2)c1)C1CCCCC1 (configuration not stated) | ? | 17.8µM* | i | -9.2% | ?
O[C@@H]1C[C@@H](c2nc(-c3ccccc3)no2)N(Cc2ncc[nH]2)C1 | -10.4%[174 µM] | -7.5%[172 µM] | 22.4µM* | 3.0%[70.6 µM] | -4.9%[88.5 µM]
CN(C)CC1(O)CCCN(c2ncccc2C(N)=O)CC1 (configuration not stated) | -2.0% | -4.2% | i | 6.2% | -23.5%
CN(C)c1ccc(-c2noc([C@@H]3CCCN3CC3CCCCC3)n2)cn1 | 79.4µM* | ? | 35.5µM* | ? | ?
CCOCC(=O)N1CCC(N2C(=O)C3(CCCC3)C2c2ccccc2)CC1 (configuration not stated) | -23.2% | -6.1% | i | 9.9% | i
O=[S+]1([O-])NC2(CCN(Cc3cccs3)CC2)COc2ccccc21 | 2.0% | -6.2% | · | · | 1.2%

High-throughput results deposited in PubChem by National Center for Advancing Translational Sciences (NCATS).
